The results in this text go back to PubChem BioAssay.

For assay [1], the target named is Regulator of G-protein signaling 16 (Homo sapiens) (UniProt O15492). In words: modulators of RGS–Galpha-o binding, primary screen, biochemical, multiplexed beads, flow cytometry, RGS4/7/8/16/19 (AID 1504).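 Further: fluorescently labeled Galpha-o bound to GDP with aluminium fluoride binding biotinylated RGS beads.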 The conditions noted are these: multiplexed bead flow cytometry, measured here: RGS16 interaction, at 10 µM.
Assay [2] deals with Regulator of G-protein signaling 19 (Homo sapiens) (UniProt P49795). The assay is described as above. The conditions noted are these: multiplexed bead flow cytometry, measured here: RGS19 interaction, at 10 µM.
Assay [3] has as its target Regulator of G-protein signaling 7 (Homo sapiens) (UniProt P49802). The assay is described as above. The conditions noted are these: multiplexed bead flow cytometry, measured here: RGS7 interaction, at 10 µM. A general note: In flow cytometry, cells or beads pass a laser one at a time.
The target in assay [4] is Regulator of G-protein signaling 8 (Homo sapiens) (UniProt P57771). The assay is described as above. The conditions noted are these: multiplexed bead flow cytometry, measured here: RGS8 interaction, at 10 µM.
A short description of assay [5]: disruption of biotin probe capture by avidin, counter-screen for RGS protein interaction modulators, biochemical, flow cytometry, bead-based (AID 1783).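 Further: median green fluorescence of gated singlet beads compared with DMSO control wells; 0% = DMSO wells and 100% = complete loss of bead fluorescence.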 The conditions noted are these: streptavidin beads, fluorescein-biotin binding; at 10 µM, stronger effect = higher value. (A counterscreen serves to expose hits that act by an unwanted route or on another target.)
In assay [6] the target is Guanine nucleotide-binding protein G(o) subunit alpha (Homo sapiens) (UniProt P09471). Briefly: RGS8-Galphao binding modulators, confirmation, biochemical, multiplexed bead flow cytometry, single concentration (AID 1836; in the data active means binding response below about 72% or above about 130%; inactive means in between;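 further: Galphao activated as GDP AlF4 complex before binding bead RGS8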). The conditions noted are these: bead-based flow cytometry RGS8-Galphao binding, fluorescence; at 10 µM; actives lie on both sides.
Assay [7] shares this target. Briefly: RGS7-Galphao binding modulators, confirmation, biochemical, multiplexed bead flow cytometry, single concentration (AID 1837; in the data active means response below about 75% or above about 130%; inactive means in between;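 further: fluorescent Galphao activated with GDP and aluminum fluoride binding bead-coupled RGS7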). Particulars: bead-based flow cytometry RGS7-Galphao binding; at 10 µM; actives lie on both sides.
Assay [8] has as its target Regulator of G-protein signaling 16 (Homo sapiens) + Guanine nucleotide-binding protein G(o) subunit alpha (Homo sapiens) (UniProt O15492+P09471). Briefly: modulators of RGS16-Galphao protein binding, confirmation, biochemical, single concentration, multiplexed bead flow cytometry (AID 1838; in the data active means response below about 74% or above about 130%; inactive means in between;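 further: Galphao activated as the GDP aluminium fluoride complex binding bead-coupled RGS16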). The conditions noted are these: bead-based flow cytometry, at 10 µM, actives lie on both sides.

The target in assay [9] is Guanine nucleotide-binding protein G(o) subunit alpha (Homo sapiens) (UniProt P09471). In words: modulators of RGS4-Galphao protein binding, confirmation, biochemical, single concentration, multiplexed bead flow cytometry (AID 1840; in the data active means binding response below about 74% or above about 130%; inactive means in between). Particulars: at 10 µM, actives lie on both sides.
Assay [10] has as its target Guanine nucleotide-binding protein G(o) subunit alpha (Homo sapiens) + Regulator of G-protein signaling 19 (Homo sapiens) (UniProt P09471+P49795). In words: regulators of RGS19-Galphao binding, confirmation, biochemical, single point, multiplexed bead flow cytometry (AID 1841; in the data active means response below about 50% or above about 160%; inactive means in between;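 further: 100% = no compound control and 0% = blank background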). The conditions noted are these: bead-based flow cytometry RGS19-Galphao binding; at 10 µM; actives lie on both sides.

Each structure is given as a SMILES string. Some of the results follow. The source made the active and inactive calls.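 How the source made its calls, unless noted: active means inhibition above 50%; inactive means the rest.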

Sequence of Guanine nucleotide-binding protein G(o) subunit alpha (Homo sapiens) + Regulator of G-protein signaling 19 (Homo sapiens) (P09471 whole entry, looked up): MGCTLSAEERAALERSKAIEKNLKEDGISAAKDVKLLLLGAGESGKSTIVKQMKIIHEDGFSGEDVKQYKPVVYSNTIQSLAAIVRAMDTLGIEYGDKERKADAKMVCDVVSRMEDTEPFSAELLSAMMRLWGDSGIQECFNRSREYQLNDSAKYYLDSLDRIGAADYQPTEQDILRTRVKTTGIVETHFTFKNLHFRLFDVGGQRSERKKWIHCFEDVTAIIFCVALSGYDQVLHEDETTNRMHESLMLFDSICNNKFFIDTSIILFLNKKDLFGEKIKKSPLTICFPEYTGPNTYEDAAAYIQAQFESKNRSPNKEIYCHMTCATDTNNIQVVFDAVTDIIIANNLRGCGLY
Sequence of Guanine nucleotide-binding protein G(o) subunit alpha (Homo sapiens) + Regulator of G-protein signaling 19 (Homo sapiens) (P49795 whole entry, looked up): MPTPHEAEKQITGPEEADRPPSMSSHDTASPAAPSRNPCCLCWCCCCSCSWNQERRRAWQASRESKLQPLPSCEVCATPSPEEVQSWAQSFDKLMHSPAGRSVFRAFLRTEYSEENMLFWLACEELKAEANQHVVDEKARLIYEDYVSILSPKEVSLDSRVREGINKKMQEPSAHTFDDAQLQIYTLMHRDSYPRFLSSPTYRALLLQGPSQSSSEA
Sequence of Guanine nucleotide-binding protein G(o) subunit alpha (Homo sapiens) (P09471 whole entry, looked up): as the sequence (P09471 whole entry, looked up) above
Sequence of Regulator of G-protein signaling 16 (Homo sapiens) + Guanine nucleotide-binding protein G(o) subunit alpha (Homo sapiens) (O15492 whole entry, looked up): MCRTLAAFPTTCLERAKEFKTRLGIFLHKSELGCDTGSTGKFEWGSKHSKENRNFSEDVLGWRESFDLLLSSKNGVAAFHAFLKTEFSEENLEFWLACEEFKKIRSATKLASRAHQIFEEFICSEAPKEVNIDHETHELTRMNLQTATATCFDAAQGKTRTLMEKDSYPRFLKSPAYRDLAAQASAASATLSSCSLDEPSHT
Sequence of Regulator of G-protein signaling 16 (Homo sapiens) + Guanine nucleotide-binding protein G(o) subunit alpha (Homo sapiens) (P09471 whole entry, looked up): as the sequence (P09471 whole entry, looked up) above

On to `CCOC(=O)c1oc2c(CN3CCN(C)CC3)c(O)ccc2c(=O)c1-c1ccc(Br)cc1`, for which, in [1], the RGS16–Galpha-o binding response was found to be 142%. In addition, the RGS19–Galpha-o binding response in [2] is 79.7%. In assay [3], the RGS7–Galpha-o binding response came out at 318%. The compound also had an RGS8–Galpha-o binding response in assay [4] of 107%. Moreover, the inhibition – broadly, the drop in the measured response relative to a control, in per cent – in [5] is -0.6% (inactive). The figures for the binding response (% of control) in assay [6] and in assay [9] were 97.5% (inactive) and 96.9% (inactive), respectively. For the same compound, the values for the response (percent of control binding) in assay [7] and in [10] were 95.5% (inactive) and 92.8% (inactive), respectively. Also, the response (% of control binding) in assay [8] is 98.4% (inactive).

Consider `CCN(CC)S(=O)(=O)c1cccc(-c2n[nH]c(=S)n2/N=C/c2ccc(C(=O)OC)cc2)c1`, for which the RGS16–Galpha-o binding response in assay [1] was 334%. In assay [2], the RGS19–Galpha-o binding response stood at 35.5%. In addition, the RGS7–Galpha-o binding response in assay [3] turned out to be 133%. The compound also registered an RGS8–Galpha-o binding response in assay [4] of 124%. In addition, the inhibition in assay [5] was -1.2% (inactive). The binding response (% of control) in assay [6] is 77.7% (inactive); in [9], 91% (inactive). Besides, the response (percent of control binding) is 113% (inactive) in assay [7] and 66.1% (inactive) in assay [10]. For the same compound, in assay [8], the response (% of control binding) is 74% (active).

As to `CCn1c(CSCc2c(Cl)cccc2Cl)n[nH]c1=S`, the RGS16–Galpha-o binding response in [1] was 46.1%. Further, the RGS19–Galpha-o binding response in assay [2] was found to be 1140%. The RGS7–Galpha-o binding response in assay [3] was -29.3%. For the same compound, the RGS8–Galpha-o binding response in assay [4] stood at 55.5%. Besides, the inhibition in [5] is 1.4% (inactive). Also, the binding response (% of control) was 89% (inactive) in assay [6] and 94.2% (inactive) in assay [9]. Further, the response (percent of control binding) was 89.5% (inactive) in assay [7] and 83.5% (inactive) in [10]. For the same compound, the response (% of control binding) in assay [8] is 88.1% (inactive).

For `CCCC(=O)N=c1sc2cccc(F)c2n1C`, the RGS16–Galpha-o binding response in assay [1] stood at 76.5%. Further, the RGS19–Galpha-o binding response in assay [2] turned out to be 14800%. Moreover, the RGS7–Galpha-o binding response in assay [3] was 18%. The RGS8–Galpha-o binding response in [4] stood at 37.2%.

`CCOC(=O)CSc1nc2c(c(=O)n(Cc3ccccc3Cl)c(=O)n2C)n1C`: in assay [1], the RGS16–Galpha-o binding response is -55.5%. In assay [2], the RGS19–Galpha-o binding response turned out to be 98.5%. Further, the RGS7–Galpha-o binding response in assay [3] is 88.1%. In assay [4], this compound returned an RGS8–Galpha-o binding response of 78.5%. The inhibition in assay [5] was 0.8% (inactive). Also, the binding response (% of control) in assay [6] was 95.8% (inactive); in [9] it was 94.7% (inactive). For the same compound, the response (percent of control binding) in assay [7] was 99.8% (inactive); in assay [10], 87.7% (inactive). Further, in assay [8], the response (% of control binding) is 99.1% (inactive).

With `CN(C)CCNC(=O)/C(=C/c1cccc([N+](=O)[O-])c1)NC(=O)c1ccccc1`, in assay [1], the RGS16–Galpha-o binding response was 219%. Further, the RGS19–Galpha-o binding response in [2] was -55.8%. In [3], the RGS7–Galpha-o binding response was found to be 113%. The same compound showed an RGS8–Galpha-o binding response in [4] of 124%. Moreover, the inhibition in assay [5] was -1.3% (inactive). Further, the binding response (% of control) in [6] was 103% (inactive); in [9] it was 104% (inactive). Also, the figures for the response (percent of control binding) in assay [7] and in assay [10] were 105% (inactive) and 91.3% (inactive), respectively. For the same compound, the response (% of control binding) in assay [8] is 101% (inactive).

Turning to `O=C(NC1CC1)c1ccc2c(c1)NC(=O)c1ccccc1S2`, the RGS16–Galpha-o binding response in assay [1] came out at 113%. Moreover, the RGS19–Galpha-o binding response in [2] came out at 370%. Also, the RGS7–Galpha-o binding response in assay [3] worked out at 191%. This compound showed an RGS8–Galpha-o binding response in [4] of 98.7%.

In the case of `CN(CC(=O)NC1CCCCC1)S(=O)(=O)c1cccc2cccnc12`, in [1], the RGS16–Galpha-o binding response was 94.7%. Moreover, in [2], the RGS19–Galpha-o binding response turned out to be 114%. Moreover, the RGS7–Galpha-o binding response in assay [3] came out at 241%. The RGS8–Galpha-o binding response in [4] is 89.3%.

For `O=C(Nc1cccc(F)c1)c1coc(=O)c(Br)c1`, the RGS16–Galpha-o binding response in [1] was determined as 100%. In addition, the RGS19–Galpha-o binding response in assay [2] worked out at 108%. Also, in [3], the RGS7–Galpha-o binding response came to 45.3%. The RGS8–Galpha-o binding response in assay [4] turned out to be 80.8%. The inhibition in [5] is -1.3% (inactive). Besides, the binding response (% of control) was 110% (inactive) in assay [6] and 103% (inactive) in [9]. Besides, the results for the response (percent of control binding) in assay [7] and in assay [10] were 105% (inactive) and 118% (inactive), respectively. In addition, the response (% of control binding) in assay [8] is 109% (inactive).

`O=C(Nc1cccc(-c2nc3ccccc3[nH]2)c1)c1ccc(C(=O)Nc2cccc(-c3nc4ccccc4[nH]3)c2)cc1`: the RGS16–Galpha-o binding response in assay [1] turned out to be 219%. In assay [2], the RGS19–Galpha-o binding response stood at 436%. For the same compound, in assay [3], the RGS7–Galpha-o binding response was 495%. The compound also yielded an RGS8–Galpha-o binding response in assay [4] of 112%. Besides, the inhibition in [5] is 1% (inactive). Further, the binding response (% of control) in assay [6] is 104% (inactive); in assay [9] it was 108% (inactive). Besides, the response (percent of control binding) in [7] is 126% [activator] (active); in [10], 217% (active). The response (% of control binding) in assay [8] is 131% [activator] (active).
